Laboratory results: PubChem BioAssay (NCI)
This is part of a sample that, as a whole, favours compounds with a hit. Of some 83,000 tested, about 20% had one in any assay.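 Testing used 96-well plates and a 48-hour single-concentration exposure. Example: -40 means 40% of the starting cells died.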 A number with no mark means an inactive call. Active and inactive are the calls of the source. How the source made its calls: active means growth percent below 10; inactive means the rest.

What was measured:
Assay in all cases: NCI-60 one-dose screen, 48 h (100 = growth as untreated, 0 = no growth, -100 = all killed)
Settings in all cases: 10 µM unless noted
SR leukemia = test system: SR leukemia
RPMI-8226 leukemia = test system: RPMI-8226 leukemia
OVCAR-8 ovarian = test system: OVCAR-8 ovarian
OVCAR-5 ovarian = test system: OVCAR-5 ovarian
OVCAR-4 ovarian = test system: OVCAR-4 ovarian
SK-OV-3 ovarian = test system: SK-OV-3 ovarian
IGROV1 ovarian = test system: IGROV1 ovarian
OVCAR-3 ovarian = test system: OVCAR-3 ovarian
HS 578T breast = test system: HS 578T breast
NCI/ADR-RES ovarian = test system: NCI/ADR-RES ovarian

Row | SMILES | growth (SR leukemia) | growth (RPMI-8226 leukemia) | growth (OVCAR-8 ovarian) | growth (OVCAR-5 ovarian) | growth (OVCAR-4 ovarian) | growth (SK-OV-3 ovarian) | growth (IGROV1 ovarian) | growth (OVCAR-3 ovarian) | growth (HS 578T breast) | growth (NCI/ADR-RES ovarian)
1 | Cc1cc(O)c(=O)cc2c1C[C@H]1CC(C)(C)/C=C/C[C@]3(C)Oc4cc(=O)c(O)cc(C)c4C[C@H]3C[C@H](O)[C@@]1(C)O2 | 12.4% | 3.46% (active) | 5.84% (active) | 18.9% | 9.54% (active) | -5.53% (active) | 11.2% | 15.5% | 30% | 0.831% (active)
2 | C[C@H](c1nc2ccc(C#N)cc2[nH]1)[C@H]1CC[C@H]2[C@@H]3CCC4=CC(=O)CC[C@]4(C)[C@H]3CC[C@]12C | 34.6% | 20.3% | 79.6% | 85.3% | 46% | 80% | 66.9% | 72.1% | 63.4% | 67.5%
3 | C=C(C)[C@@H]1CC[C@]2(C(=O)N3CCN(C)CC3)CC[C@]3(C)[C@H](CC[C@@H]4[C@@](C)(CCC(=O)O)[C@H](C(=C)C)CC[C@]43C)[C@@H]12 | 56.9% | 58.6% | 88.9% | 111% | 97% | 89.6% | 104% | 88.8% | 86.7% | 92.4%
4 | CC(C)(C)c1ccc(S(=O)(=O)Oc2ccc(-c3sc4cc(OS(=O)(=O)c5ccc(C(C)(C)C)cc5)ccc4c3C(=O)c3ccc(OCCN4CCCCC4)cc3)cc2)cc1 | 104% | 93.6% | 115% | 99.4% | 97.1% | 88.8% | 101% | 102% | 104% | 97.9%
5 | CCCCCCCCCCOC(=O)c1nn(C(C)=O)c2cc(C)c(C)cc12 | 98.2% | 88.9% | 98.5% | 100% | 0.466% (active) | 92.3% | 103% | 111% | 104% | 98.1%
6 | CCN(CC)CCOc1ccc(/C(=C(\C)Cc2ccc(OC)cc2)c2ccc(OC(=O)NCc3ccccc3)cc2)cc1 | -53% (active) | 3.04% (active) | 68.7% | 81.9% | 58% | 91.2% | 77.5% | 76.1% | 63.2% | 78.7%
7 | Cn1cc(-c2csc(-c3cn(CCCN4CCOCC4)c4ccc(F)cc34)n2)c2cccnc21 | 48.4% | 34.8% | 47.6% | 73% | 56.6% | 80% | 76.3% | 77.6% | 46.6% | 53.8%
8 | COc1cc(/C=N/NC(=O)c2ccc(-n3cc(-c4ccccc4)nn3)cc2)cc(OC)c1OC | 55.4% | 24% | 49% | 105% | 45.8% | 73.7% | 57% | 93% | 53.1% | 80.8%
9 | O=C(NC1CCC(Br)CC1)C1CCCC(S(=O)(=O)NC2CCCCC2)C1 (stereo not given) | 21.1% [25 µM] | 2.82% [25 µM] (active) | 7.56% [25 µM] (active) | 39.2% [25 µM] | 4.59% [25 µM] (active) | 1.87% [25 µM] (active) | 27.4% [25 µM] | 14.3% [25 µM] | 46.1% [25 µM] | 3.69% [25 µM] (active)
10 | C=C(c1ccc(C(=O)O)c(F)c1)c1cc2c(cc1C)C(C)(C)CCC2(C)C | 86.8% | 43.1% | 90.8% | 101% | 80.9% | 84.8% | 98% | 90.8% | 59.6% | 79.5%
11 | O=C(O)CCCCCCCCCCN1C(=O)/C(=C2/C(=O)N(CC(=O)O)c3ccc(Br)cc32)SC1=S | 57.6% | 79.3% | 65.9% | 106% | 95% | 96.6% | 74.3% | 87.9% | 85% | 96.7%
12 | Cc1nc2ccccc2c(/C=C/c2ccc(F)cc2)c1C(=O)/C=C/c1ccccc1 | 8.92% (active) | 1.46% (active) | 2.09% (active) | -22% (active) | 36.4% | 56% | 13.6% | -15.4% (active) | 22.4% | 2.57% (active)
13 | N#Cc1c(-c2cccc(Cl)c2)cc(-c2cccnc2)[nH]c1=O | 21.9% | 88.8% | 98.1% | 98.4% | 102% | 90.7% | 72.4% | 47.2% | 62.7% | 80.3%
14 | c1ccc(Nc2nc3c(s2)CCc2c[nH]cc2-3)nc1 | 75.8% | 89% | 90.7% | 108% | 78% | 83.7% | 86.2% | 74.1% | 96% | 92.7%
